# Many of the other results were omitted from the sample, so the strongest signals are more common in it than they were.
# B1: LlpA (Arthrobacter sp) (protein)
# chain: MGSSHHHHHHSSGLVPRGSHMTLHPETALRPGAAATSPNSRYRLLYQTDGNLVLYGPDGPLWDSGTNGHGAGACIMQADGNLVLYGPNDEYVWDTETDNNPGSRLVIQDDGNAVIYRPDGSPLWATETCQPPGSADSHVLQSGSTLTPTHGIRSANGLYGLLYQTDGNLVFYGPDGPLWDSGTNGRGAGACIMQPDGNLVLYGPHDEYVWDTETDNNPGSRLVIQDDGNAVIYRPDGNPTWVTGTH
# Experiments:
# Assay in all cases: glycan array binding signal (z-score within array); higher = stronger binding
# Conditions in all cases: glycan notation: IUPAC condensed, linker removed
# [1] = molecular target: GlcNAc(b1-3)Gal(b1-4)GlcNAc(b1-3)Gal(b1-4)GlcNAc
# Procedure, shortened: (§1)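 From the Consortium for Functional Glycomics database, 3228 arrays were curated, keeping only those whose protein sequence was available. Binding is given as a within-array Z-score averaged across arrays sharing a protein sequence and across linkers. Negative Z-scores can be read as non-binding.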
# [2] = molecular target: GlcNAc(b1-3)Gal(b1-4)GlcNAc(b1-3)Gal(b1-4)GlcNAc(b1-2)Man(a1-3)[GlcNAc(b1-3)Gal(b1-4)GlcNAc(b1-3)Gal(b1-4)GlcNAc(b1-2)Man(a1-6)]Man(b1-4)GlcNAc(b1-4)[Fuc(a1-6)]GlcNAc
# Procedure, shortened: as §1
# [3] = molecular target: GlcNAc(b1-3)Gal(b1-4)GlcNAc(b1-3)Gal(b1-4)GlcNAc(b1-3)Gal(b1-4)GlcNAc(b1-3)Gal(b1-4)GlcNAc(b1-2)Man(a1-3)[GlcNAc(b1-3)Gal(b1-4)GlcNAc(b1-3)Gal(b1-4)GlcNAc(b1-3)Gal(b1-4)GlcNAc(b1-3)Gal(b1-4)GlcNAc(b1-2)Man(a1-6)]Man(b1-4)GlcNAc(b1-4)[Fuc(a1-6)]GlcNAc
# Procedure, shortened: as §1
# [4] = molecular target: GlcNAc(b1-3)Gal(b1-4)GlcNAc(b1-3)Gal(b1-4)GlcNAc(b1-3)Gal(b1-4)GlcNAc(b1-3)Gal(b1-4)GlcNAc(b1-2)[GlcNAc(b1-3)Gal(b1-4)GlcNAc(b1-3)Gal(b1-4)GlcNAc(b1-3)Gal(b1-4)GlcNAc(b1-3)Gal(b1-4)GlcNAc(b1-6)]Man(a1-6)[GlcNAc(b1-3)Gal(b1-4)GlcNAc(b1-3)Gal(b1-4)GlcNAc(b1-3)Gal(b1-4)GlcNAc(b1-3)Gal(b1-4)GlcNAc(b1-2)Man(a1-3)]Man(b1-4)GlcNAc(b1-4)[Fuc(a1-6)]GlcNAc
# Procedure, shortened: as §1
# [5] = molecular target: GlcNAc(b1-3)Gal(b1-4)GlcNAc(b1-3)Gal(b1-4)GlcNAc(b1-3)GalNAc
# Procedure, shortened: as §1
# [6] = molecular target: GlcNAc(b1-3)Gal(b1-4)GlcNAc(b1-6)[Gal(b1-3)]GalNAc
# Procedure, shortened: as §1
# GlcNAc(b1-3)Man = molecular target: GlcNAc(b1-3)Man
# Procedure, shortened: as §1
# [7] = molecular target: GlcNAc(b1-4)GlcNAc(b1-4)GlcNAc(b1-4)GlcNAc(b1-4)GlcNAc
# Procedure, shortened: as §1
# [8] = molecular target: Man(a1-2)Man(a1-6)[Man(a1-3)]Man(a1-6)[Man(a1-2)Man(a1-2)Man(a1-3)]Man(b1-4)GlcNAc(b1-4)GlcNAc
# Procedure, shortened: as §1
# MurNAc(b1-4)GlcNAc = molecular target: MurNAc(b1-4)GlcNAc
# Procedure, shortened: as §1
# [9] = molecular target: Neu5Ac(a2-3)Gal(b1-3)GalNAc(b1-4)[Neu5Ac(a2-8)Neu5Ac(a2-3)]Gal(b1-4)Glc
# Procedure, shortened: as §1
# [10] = molecular target: Neu5Ac(a2-3)Gal(b1-3)GlcNAc(b1-2)Man(a1-3)[Neu5Ac(a2-3)Gal(b1-3)GlcNAc(b1-2)Man(a1-6)]Man(b1-4)GlcNAc(b1-4)GlcNAc
# Procedure, shortened: as §1
# [11] = molecular target: Neu5Ac(a2-3)Gal(b1-3)GlcNAc(b1-6)GalNAc
# Procedure, shortened: as §1
# [12] = molecular target: Neu5Ac(a2-3)Gal(b1-4)GlcNAc(b1-3)Gal(b1-3)GlcNAc
# Procedure, shortened: as §1
# [13] = molecular target: Neu5Ac(a2-3)Gal(b1-4)[Fuc(a1-3)]GlcNAc(b1-3)GalNAc
# Procedure, shortened: as §1
# [14] = molecular target: Neu5Ac(a2-3)[GalNAc(b1-4)]Gal(b1-4)Glc
# Procedure, shortened: as §1
# [15] = molecular target: Neu5Ac(a2-6)Gal(b1-4)GlcNAc(b1-2)Man(a1-3)[Gal(b1-4)GlcNAc(b1-2)Man(a1-6)]Man(b1-4)GlcNAc(b1-4)GlcNAc
# Procedure, shortened: as §1
# [16] = molecular target: Neu5Ac(a2-6)Gal(b1-4)GlcNAc(b1-2)Man(a1-3)[Neu5Ac(a2-6)Gal(b1-4)GlcNAc(b1-2)Man(a1-6)]Man(b1-4)GlcNAc(b1-4)[Fuc(a1-6)]GlcNAc
# Procedure, shortened: as §1
# [17] = molecular target: Neu5Ac(a2-6)Gal(b1-4)GlcNAc(b1-2)Man(a1-6)Man(b1-4)GlcNAc(b1-4)GlcNAc
# Procedure, shortened: as §1
# [18] = molecular target: Neu5Ac(a2-6)Gal(b1-4)GlcNAc(b1-3)Gal(b1-3)GlcNAc
# Procedure, shortened: as §1
# [19] = molecular target: Neu5Ac(a2-6)Gal(b1-4)GlcNAc(b1-3)Gal(b1-4)GlcNAc(b1-3)Gal(b1-4)GlcNAc(b1-2)Man(a1-3)[Neu5Ac(a2-6)Gal(b1-4)GlcNAc(b1-3)Gal(b1-4)GlcNAc(b1-3)Gal(b1-4)GlcNAc(b1-2)Man(a1-6)]GalNAc
# Procedure, shortened: as §1
# [20] = molecular target: Neu5Ac(a2-6)Gal(b1-4)GlcNAc(b1-3)Gal(b1-4)GlcNAc(b1-3)GalNAc
# Procedure, shortened: as §1
# [21] = molecular target: Neu5Ac(a2-6)Gal(b1-4)GlcNAc(b1-3)Gal(b1-4)GlcNAc(b1-3)[Neu5Ac(a2-6)Gal(b1-4)GlcNAc(b1-3)Gal(b1-4)GlcNAc(b1-6)]GalNAc
# Procedure, shortened: as §1
# [22] = molecular target: Neu5Ac(a2-8)Neu5Ac(a2-3)Gal(b1-3)GalNAc(b1-4)[Neu5Ac(a2-8)Neu5Ac(a2-3)]Gal(b1-4)Glc
# Procedure, shortened: as §1
# [23] = molecular target: Neu5Ac(a2-8)Neu5Ac(a2-3)[Gal(b1-3)GalNAc(b1-4)]Gal(b1-4)Glc
# Procedure, shortened: as §1
# [24] = molecular target: Neu5Ac9Ac(a2-6)Gal(b1-4)GlcNAc
# Procedure, shortened: as §1
# [25] = molecular target: Neu5Gc(a2-6)Gal(b1-4)GlcNAc
# Procedure, shortened: as §1
# [26] = molecular target: Neu5Gc(a2-8)Neu5Ac(a2-3)Gal(b1-4)GlcNAc
# Procedure, shortened: as §1
binder,measurement,setting,value
B1,glycan array binding signal (z-score),[1],-0.689
same,glycan array binding signal (z-score),[2],2.11
same,glycan array binding signal (z-score),[3],2.07
same,glycan array binding signal (z-score),[4],1.82
same,glycan array binding signal (z-score),[5],0.18
same,glycan array binding signal (z-score),[6],-0.319
same,glycan array binding signal (z-score),GlcNAc(b1-3)Man,1.02
same,glycan array binding signal (z-score),[7],0.068
same,glycan array binding signal (z-score),[8],0.31
same,glycan array binding signal (z-score),MurNAc(b1-4)GlcNAc,-0.798
same,glycan array binding signal (z-score),[9],-0.752
same,glycan array binding signal (z-score),[10],-0.65
same,glycan array binding signal (z-score),[11],0.849
same,glycan array binding signal (z-score),[12],0.273
same,glycan array binding signal (z-score),[13],1.8
same,glycan array binding signal (z-score),[14],0.446
same,glycan array binding signal (z-score),[15],-0.376
same,glycan array binding signal (z-score),[16],2.31
same,glycan array binding signal (z-score),[17],0.4
same,glycan array binding signal (z-score),[18],-0.33
same,glycan array binding signal (z-score),[19],2.47
same,glycan array binding signal (z-score),[20],0.214
same,glycan array binding signal (z-score),[21],0.568
same,glycan array binding signal (z-score),[22],1.98
same,glycan array binding signal (z-score),[23],0.321
same,glycan array binding signal (z-score),[24],0.62
same,glycan array binding signal (z-score),[25],-0.005
same,glycan array binding signal (z-score),[26],-0.504

# — the supplement of paper PMC8728848
